High-throughput results (PubChem)
Compounds with a hit are over-represented: about 8.9% of the library has one in this group of screens.
DRD3 agonist = activates the human D3 dopamine receptor; P35462; D3R DiscoveRx beta-arrestin cells, luminescence, 90 min; max activation, %; 410,000 tested, 0.58% active; AID 652048; in the data active means max activation above about 30%; further: 0% is about no effect
Target sequence (P35462 whole entry, looked up): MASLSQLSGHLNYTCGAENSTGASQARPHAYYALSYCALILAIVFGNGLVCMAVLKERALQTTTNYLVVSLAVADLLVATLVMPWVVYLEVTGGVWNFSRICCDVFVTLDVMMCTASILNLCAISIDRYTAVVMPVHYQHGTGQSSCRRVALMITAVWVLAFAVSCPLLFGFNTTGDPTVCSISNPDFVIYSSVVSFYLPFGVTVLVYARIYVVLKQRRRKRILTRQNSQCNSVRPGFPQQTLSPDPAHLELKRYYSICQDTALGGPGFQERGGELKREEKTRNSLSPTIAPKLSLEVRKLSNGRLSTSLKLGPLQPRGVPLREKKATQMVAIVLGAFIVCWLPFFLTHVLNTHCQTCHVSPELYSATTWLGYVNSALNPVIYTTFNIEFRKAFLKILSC
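Agonist-mode cell screen: cells plated at 1500/well and incubated overnight at 37 °C, then exposed to library compounds for 90 min at 37 °C. Detection reagent was added for 30–60 min at room temperature, and luminescence was read.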
MCF10A rerep = DNA re-replication induction in MCF 10a cells; AID 624296; MCF 10A DNA re-replication, Hoechst nuclear intensity, 48 h; Potency, µM (doses to about 46.1 µM), without a hit: at the top dose activity, positive = re-replication, hits mostly activators; 350,000 tested, 2.9% active; further: potency means the concentration at half of the fitted maximal effect; % of control where 0% means no effect; nearly all actives have a fitted effect of over 50% in size
DRD3 antagonist = blocks the human D3 dopamine receptor. P35462. D3R cells, DiscoveRx beta-arrestin luminescence, antagonist mode; active compounds read low. max response, negative = inhibition, %. 360,000 tested, 2.5% active. AID 652054; in the data active means max response below about -50%; inconclusive means no clear call, values can overlap the other calls; further: on the % scale 0 is the no-effect control and ±100 the full control effect
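Cells plated overnight at 1500 cells/well, then exposed to library compounds with dopamine controls for 90 minutes at 37 degrees C. DiscoveRx reagent added for 30–60 minutes at room temperature; luminescence read, quantitative HTS format.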
SW480 rerep = induces DNA re-replication in SW480 colon adenocarcinoma cells. SW480 DNA re-replication, Hoechst DNA content imaging, 48 h. Potency, µM (doses to about 46.1 µM), for inactives: top-dose re-replication activation, actives largely listed as activators. 340,000 tested, 1.8% active; further: potency means the concentration at half of the fitted maximal effect; % of control where 0% means no effect; nearly all actives have a fitted effect of over 55% in size
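Image-based DNA-content assay: after two days of treatment, nuclei were labelled with the DNA dye Hoechst and imaged, and hits were compounds raising the count of nuclei showing high fluorescence intensity.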
KB-3-1 tox = kills parental KB-3-1 adenocarcinoma cells; 400,000 tested, 1.4% active; Potency, µM (doses to about 46.1 µM), actives largely listed as cytotoxic; KB-3-1 viability, CellTiter-Glo ATP luminescence, 72 h; further: potency means the concentration at half of the fitted maximal effect; on the % scale 0 is the no-effect control and ±100 the full control effect; nearly all actives have a fitted effect of over 60% in size
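Cytotoxicity in the drug-sensitive parental line KB-3-1 was scored as loss of CellTiter-Glo luminescence following 72 h incubation with compound. Values come from curve fitting of normalized concentration-response data.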
KB-V1 MDR tox = kills drug-selected multidrug resistant KB-V1 cells | KB-V1 MDR cells viability, CellTiter-Glo, 72 h | Potency, µM (doses to about 46.1 µM), hits mostly cytotoxic | 400,000 tested, 3.4% active | AID 1347076; further: potency means the concentration at half of the fitted maximal effect; on the % scale 0 is the no-effect control and ±100 the full control effect; nearly all actives have a fitted effect of over 60% in size
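In this primary screen, KB-V1 cells overexpressing P-gp are incubated with library compounds (lowest to highest concentration) for 72 h at 37 degrees C before a luminescent ATP viability read.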
An asterisk follows results filed as active; i = inactive; ? = inconclusive; . = no result given; ! = repeats disagree; [ ] = another dose, or the depositor's remark. Unless noted, the call rests on the fitted dose curve; in most records, active means well fitted curve in the direction sought with a large enough effect; inconclusive means small, poorly fitted or top-dose-only effect, or another doubt; inactive means no such curve, though single readings can be large; an effect the other way counts as inactive or inconclusive.

SMILES	DRD3 agonist	MCF10A rerep	DRD3 antagonist	SW480 rerep	KB-3-1 tox	KB-V1 MDR tox
O=C(/C=C/c1cccc(Cl)c1)Nc1cccc([S+](=O)([O-])Nc2ccccc2F)c1	.	.	.	.	i	i
O=C(CSc1ncc(-c2ccc(F)cc2)[nH]1)N1CCCCC1	-1	7%	-59*	-7%	i	i
COc1ccc(N2CCOCC2)c(NC(=O)c2cc3ccccc3o2)c1	5	?	20	?	i	12µM*
CCOC(=O)c1c(CN2CCCCC2)n(C)c2cc(Br)c(O)cc12	-59	23%	-87*	10%	i	10µM*
CCCn1c(=N)c(C(=O)NCC2CCCO2)cc2c(=O)n3cccc(C)c3nc21 (stereo not drawn)	-10	12µM*	7	?	21µM*	i
O=C1CCCC2=C1C1(CCCC1)N=C(Nc1nc3cc4ccccc4cc3o1)N2	.	.	.	.	i	i
O=S(=O)(NCc1ccccc1)c1ccc(-c2cnc(C3CC3)o2)cc1	-2	?	13	-10%	18µM*!	15µM*!
Cc1cccc(CN2C(=O)N/C(=C/c3cc(C)n(-c4ccccn4)c3C)C2=O)c1	0	?	?	1%	i	i
CCC(CO)NC(=O)C(=O)Nc1c2c(nn1-c1ccc(F)cc1)CSC2 (stereo not drawn)	4	.	.	.	i	i
COc1ccc(-c2ccc(OC)c(OC)c2OC)c(OC)c1OC	4	-2%	7	-2%	i	23µM*
COc1ccc(COc2cc(-c3cccc(OC)c3)nc3ccc(NC(=O)c4ccccc4)cc23)cc1	0	4.6µM*	37	16µM*	16µM*	i
CCc1nn(CC(=O)N2CCN(c3cccc(C)c3C)CC2)c(=O)c2cc3occc3n12	1	.	.	.	i	i
CCOc1cc(/C=C2/NC(=O)NC2=O)cc([N+](=O)[O-])c1O	-20	0%	-86*	-14%	i	i
COc1cccc(N2CCN(Cc3ccsc3)CC2)c1	-10	1%	-71*	2%	i	i
COc1cccc2cc(-c3nc4sc5c(c4c(=O)[nH]3)CCC(C(C)(C)C)C5)c(=O)oc12 (stereo not drawn)	-6	.	.	.	.	.
O=C(Nc1ccccc1Br)C1CC(=O)N(c2ccc3c4c(cccc24)CC3)C1 (stereo not drawn)	0	21µM*	0	?	4.6µM*	?
O=C(Nc1ccc(Cl)cc1Cl)c1cc(S(=O)(=O)NCc2ccc3c(c2)OCO3)ccc1F	0	.	.	.	.	.
CCOC(=O)c1c[nH]c2c([N+](=O)[O-])cc(OC)cc2c1=O	-5	22%	-12	16µM*	i	i
Cn1c(=O)cc(SCC(=O)Nc2cccc(C#N)c2)c2ccc(Cl)cc21	-7	.	.	.	i	i
C=CCN1C(=O)C2(NNc3ccccc3O2)c2ccccc21 (stereo not drawn)	-8	?	-25	0%	?	?
CN(C)c1ccc(/C=C/c2ccnc3ccccc23)cc1O	.	.	.	.	i	i
CC(=O)N1CCc2c(sc3c2c(=O)n(Cc2ccccc2)c(=O)n3Cc2ccccc2Cl)C1	1	.	.	.	i	i
O=C(Nc1ccccc1C(=O)NC1CC1)c1ccc([N+](=O)[O-])o1	2	16µM*	-63*	6.5µM*	i	?
CC(C)c1ccc(NC(=O)Nc2nc(C(N)C3CCCCC3)cs2)cc1 (stereo not drawn)	-7	.	11	.	?	?
CC(C)(C)C1CCc2c(sc(NC(=O)Cn3nnc(-c4cccc(C(F)(F)F)c4)n3)c2C#N)C1 (stereo not drawn)	2	.	.	.	i	?
SMILES	DRD3 agonist	MCF10A rerep	DRD3 antagonist	SW480 rerep	KB-3-1 tox	KB-V1 MDR tox
O=C(Cn1cnc2c(nnn2Cc2ccc(F)cc2)c1=O)Nc1ccc2c(c1)OCCO2	3	16µM*	2	?	i	i
CCCOc1ccc(-c2nonc2NC(=O)c2ccco2)cc1OCCC	8	.	.	.	i	i
CCCCc1c(-c2ccc(OC)c(OC)c2)ncn1CCc1ccccc1OC	10	.	10	.	?	9.2µM*
Cc1oc2ncn(CC(C)C)c(=O)c2c1C(=O)NCc1cccc(Cl)c1	1	.	.	.	i	i
COC(=O)c1ccccc1NC(=O)c1cc2nc(-c3ccc(OC)cc3)cc(C(F)(F)F)n2n1	1	.	.	.	i	i
Cc1ccc2c(c1)C(=O)C(=O)N2CCOc1ccccc1	-20	19%	-29	4.1µM*	?	?
O=C(COc1cc2oc(=O)c3c(c2cc1Cl)CCC3)NCCCn1ccnc1	-2	23µM*	1	-8%	i	i
CCOC(=O)C1=C(C)N=C2SCCC(=O)N2C1c1ccc(OCc2ccccc2)c(OC)c1 (stereo not drawn)	4	.	.	.	i	i
CCOc1ccc2nc(NC(=O)c3ccccn3)sc2c1	-23	?	-63*	?	?	?
COc1cc(NC(=O)CCN2CCN(c3ccccc3OC)CC2)cc(OC)c1	-3	.	-99*	.	i	i
Cc1nn(-c2ccccc2)c2c1C(O)CC(C)(C)C2 (stereo not drawn)	5	-1%	2	-10%	i	?
COc1ccc(/C=C2\CCOC2=O)cc1	-3	-2%	-17	-9%	i	i
CSc1ccc2nnc(-c3cccc(F)c3)n2n1	2	0%	-4	-9%	i	13µM*
CN(CC(=O)NC(=O)Nc1ccccc1F)Cc1ccccc1F	4	?	16	2%	.	.
CC1=C(CC/C(C)=N/NC(N)=S)C(C)(C)CCC1	-44	13µM*	-22	11µM*	?	i
O=C(NCCO)c1ccc(-c2nnc(Nc3ccc(OC(F)(F)Cl)cc3)c3ccccc23)cc1	-1	.	.	.	i	i
COc1ccc(CCNC(=S)Nc2ccc(C(C)C)cc2)cc1	-10	?	-20	5%	?	23µM*
COc1cccc(C(=O)Nc2nc3nc(C)c(C)c(=O)n3[nH]2)c1	-3	.	.	.	.	.
CCSc1nnc2n(-c3cccc(C)c3)c(=O)c3c4c(sc3n12)CCCC4	37*	.	.	.	?	?
CN1CCN(C(=O)c2ccc(CSc3ccc(Cl)cc3)cc2)CC1	-17	1%	-22	15%	?	7.3µM*
Cn1cc(CN2CCc3ccccc3C2)c2ccccc21	-28	?	-95*	-2%	i	i
CC(C)CN(CC(C)C)C(=O)C1CCCN(S(=O)(=O)c2ccc3c(c2)oc(=O)n3C)C1 (stereo not drawn)	9	.	.	.	i	i
